Test results from PubChem BioAssay AID1159506 (National Center for Advancing Translational Sciences (NCATS), 2015).
Over roughly 59,000 sequences, the read-out has its median near -0.00055; the lowest 2% begin near -2. Only a selection was taken, and the lowest values are over-represented in it overall.

Test: Identification of proteins required for the processing of the EWS-FLI1 nascent transcript;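 further: robust z of luciferase light less the median z of siRNAs with the same seed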
Details: TC32 Ewing sarcoma NR0B1-luc vs CMV-luc (EWS-FLI1 target promoter against control promoter), 48 h; screened at 20 nM (by protocol)
Procedure, shortened: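 Parallel TC32-NR0B1-luc and TC32-CMV-luc reverse transfections with 20 nM siRNA in RPMI-1640/10% FBS, luciferase measured 48 h later. Seed-adjusted z-scores from normalized, z-score-MAD transformed data; AllStars negative and siGL4 controls on each plate.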

**Q.** Which seed-corrected z-score does the source give for GAAGGUGCAGAUCUGUUUG against SCX here?
**A.** -2.92

**Q.** Which seed-corrected z-score does the source give for ACGGUUUCAAUAUCUAACG against FAM160B1 here?
**A.** -14.4

**Q.** For UCUGGUUCAGCAUGAGCUG against SYT8, which seed-corrected z-score is on record?
**A.** -2.2

**Q.** Which seed-corrected z-score does the source give for UUCAUAACUCUGUUGUGCC against FNBP1L here?
**A.** 0.0737

**Q.** Which seed-corrected z-score does the source give for AAACUGAGAAACAUCAAGG against ZNF433 here?
**A.** -1.01

**Q.** Which seed-corrected z-score does the source give for UGGGAUUCAAGAUCUCCUC against NGEF here?
**A.** -3.75

**Q.** Which seed-corrected z-score does the source give for UUCGUGUUUUGAAUCUUGG against B4GALT2 here?
**A.** 1.23

**Q.** With UUCUCUCAAGCUUCAAUGG against ZNF286A as the sequence, how does the seed-corrected z-score read?
**A.** 0.716

**Q.** With UUUAUCCUCAAAACUCUCC against C6orf10 as the sequence, how does the seed-corrected z-score read?
**A.** 0.952

**Q.** Which seed-corrected z-score does the source give for UGCGUUUUUAAGCAUGUGC against RPL17 here?
**A.** -2.46

**Q.** With UAUUCUUCAUUGGUAUCCC against TMEM27 as the sequence, how does the seed-corrected z-score read?
**A.** -0.429

**Q.** For AAAAGUAUUACAAAAAGUG against MYOD1, which seed-corrected z-score is on record?
**A.** -0.532

**Q.** For UUUGGUGAUUUCAUAAUCC against PCDH18, which seed-corrected z-score is on record?
**A.** -0.027

**Q.** For UCUGGAGUGUUUGGGCUGC against CICP18, which seed-corrected z-score is on record?
**A.** -3.73

**Q.** For AAGACUUUCAGACAUUUGU against ZNF181, which seed-corrected z-score is on record?
**A.** -0.276

**Q.** Which seed-corrected z-score does the source give for GAUGUAGAAGCCAUAGUUC against NIPAL4 here?
**A.** 0.499

**Q.** Which seed-corrected z-score does the source give for UAUCCAACUAUCUAAACUG against TMEM184C here?
**A.** -16.9

**Q.** For ACAAUUUUAGCUGUAACCC against OC90, which seed-corrected z-score is on record?
**A.** 0.989

**Q.** Which seed-corrected z-score does the source give for UUUUCUUGCGUUUAUGUGG against C11orf57 here?
**A.** 0.448

**Q.** With UACAGUUCAUCAAUCGUCA against APOA1BP as the sequence, how does the seed-corrected z-score read?
**A.** 0.829

**Q.** For UGACGAAUCCCUGCUAUAG against TDRD5, which seed-corrected z-score is on record?
**A.** -0.0697

**Q.** For AAUAGGAUAAAUGUUCCGG against SMURF2, which seed-corrected z-score is on record?
**A.** 0.293

**Q.** With UUCUUUAUUGAGUGCAUGG against KLK6 as the sequence, how does the seed-corrected z-score read?
**A.** -1.38

**Q.** For ACAGGCUUUAUCAUACUGC against ZXDC, which seed-corrected z-score is on record?
**A.** -0.245

**Q.** With UAUCUAAAGAGACCCUGUC against YPEL1 as the sequence, how does the seed-corrected z-score read?
**A.** 1.06

**Q.** With UUGAACUCAGCGAUCAUCU against TNNC2 as the sequence, how does the seed-corrected z-score read?
**A.** -0.279

**Q.** With UCUCCUAUAGGACCUGUGC against MGAM as the sequence, how does the seed-corrected z-score read?
**A.** -0.17

**Q.** For UAUAAGAAAUGGUUUUGUC against OR6C6, which seed-corrected z-score is on record?
**A.** 0.719

**Q.** For AAUAUCCCAAUGUUCAUGC against FHDC1, which seed-corrected z-score is on record?
**A.** -2.13

**Q.** With AAGGUAAACAUGUUCUCGC against TARSL2 as the sequence, how does the seed-corrected z-score read?
**A.** 0.287

**Q.** With AAUAUUGUAAGAAGAAGGG against NT5C3B as the sequence, how does the seed-corrected z-score read?
**A.** 0.882

**Q.** Which seed-corrected z-score does the source give for UCUUCAAUAAUGAUCUCCU against MRI1 here?
**A.** 0.722

**Q.** With UUCGGUAUCGUCUGUAUCC against USP8 as the sequence, how does the seed-corrected z-score read?
**A.** -1.37

**Q.** For ACAUAUAUAAGAAUAUCGG against ARL3, which seed-corrected z-score is on record?
**A.** -0.177

**Q.** For UCUAGAUCAUGAAUGCUCC against ZNF25, which seed-corrected z-score is on record?
**A.** 1.08

**Q.** For AUCCGUACGCCUCCGAUUC against PCSK4, which seed-corrected z-score is on record?
**A.** -0.594

**Q.** For UGCAUUCCGGCUGUGAUCG against LINC00152, which seed-corrected z-score is on record?
**A.** -0.804

**Q.** Which seed-corrected z-score does the source give for UCCGCGUAUAAAUAGGUGC against RSPH1 here?
**A.** -0.487

**Q.** With UAGGCAAACAUGCACCUGG against POLG as the sequence, how does the seed-corrected z-score read?
**A.** -0.765

**Q.** Which seed-corrected z-score does the source give for ACCAGUAUAACCCAGAGUC against FCGR1A here?
**A.** 0.036

**Q.** For UCAUCUACGAUAUUCAUGA against ADAMTS14, which seed-corrected z-score is on record?
**A.** -0.269

**Q.** Which seed-corrected z-score does the source give for UUCUUACUCCAAUAUCUCC against WWC2 here?
**A.** -0.0295

**Q.** For UUUCUCUGAAGUUAAGUCC against G0S2, which seed-corrected z-score is on record?
**A.** -0.192

**Q.** Which seed-corrected z-score does the source give for UUCGCUGACUCUGUAACCC against CACNB4 here?
**A.** -0.0786

**Q.** With AUAGCAAUCAUAUUCACGG against LIG4 as the sequence, how does the seed-corrected z-score read?
**A.** -0.537

**Q.** For UUCCGGUCAUAAUUCAGCC against PPFIA4, which seed-corrected z-score is on record?
**A.** -0.228

**Q.** Which seed-corrected z-score does the source give for AAAGUAGCAUCGUCUGUCU against GSC here?
**A.** 0.704

**Q.** With UUUGAUGAAGGGUACGUGG against KIF11 as the sequence, how does the seed-corrected z-score read?
**A.** -2.31

**Q.** With UUUUUAAUGCCUUAUAGUC against TTLL13P as the sequence, how does the seed-corrected z-score read?
**A.** 1.17

**Q.** Which seed-corrected z-score does the source give for UCAAGUUCUAUGAGAUUGG against ARRB1 here?
**A.** 0.195

**Q.** Which seed-corrected z-score does the source give for UUCCGUAAUGUUGCGCAUG against CORO6 here?
**A.** 0.106

**Q.** For UGCUUGCUCGCAAAAGUCC against TSHZ1, which seed-corrected z-score is on record?
**A.** 0.387

**Q.** For UUUGGAAUCCUUUACUUGG against GLE1, which seed-corrected z-score is on record?
**A.** 0.251

**Q.** For UCCAGUUCUCCGGUGAUCU against SYNE3, which seed-corrected z-score is on record?
**A.** 0.481

**Q.** Which seed-corrected z-score does the source give for ACGGAUUCUAGUUUAGAUG against KIAA0232 here?
**A.** 2.72

**Q.** With UAAAUAGCAAAUUGCAUAC against DNAJB3 as the sequence, how does the seed-corrected z-score read?
**A.** 1.32

**Q.** For UGGGAGCAAAGCAUAGUCG against PNMA3, which seed-corrected z-score is on record?
**A.** -1.88

**Q.** For AAUGGUGUUGCUCUUCUCC against ZNF23, which seed-corrected z-score is on record?
**A.** 1.51

**Q.** Which seed-corrected z-score does the source give for AAUACGAUGACAAUAAGGC against FAM200A here?
**A.** -0.251

**Q.** For UUUGGGAUCAAAUCGGUGG against NAPSA, which seed-corrected z-score is on record?
**A.** 0.0625

**Q.** With UAUACUUCCCAAGAAGUCC against FAM217B as the sequence, how does the seed-corrected z-score read?
**A.** 0.596

**Q.** With AUAGUUCCUUUGACUAUGG against IKZF5 as the sequence, how does the seed-corrected z-score read?
**A.** -0.306

**Q.** Which seed-corrected z-score does the source give for UAACAUACACUAGAUCGCC against FOLH1 here?
**A.** -3.06

**Q.** For AAUGAUCACAUCGAUAGUG against SGMS2, which seed-corrected z-score is on record?
**A.** -2.21

**Q.** For UAUUAUCAAUGGUCCAGGG against AAGAB, which seed-corrected z-score is on record?
**A.** 0.496

**Q.** Which seed-corrected z-score does the source give for UUCAGCAUCACGAACAUCC against SRSF10 here?
**A.** -1.61

**Q.** Which seed-corrected z-score does the source give for UAAGAAAUGACGUGUGCUG against PTGDR2 here?
**A.** 0.0522

**Q.** With UGAACCGAGACUGUGGCAC against SERF1B as the sequence, how does the seed-corrected z-score read?
**A.** -0.313

**Q.** Which seed-corrected z-score does the source give for UUUCUUCCAACGCAGUCUG against MRPS23 here?
**A.** -2.67

**Q.** With ACAGUGGUGAACGUGAUGC against JPX as the sequence, how does the seed-corrected z-score read?
**A.** -2.26

**Q.** With AAGGUGGUAGGCACUUUGG against MAVS as the sequence, how does the seed-corrected z-score read?
**A.** -2.67

**Q.** For UCCAUAGCAGGAUUAUUGC against ACSL4, which seed-corrected z-score is on record?
**A.** -4.37

**Q.** Which seed-corrected z-score does the source give for AUUGGUAUCCUAACUAUUC against EFHD1 here?
**A.** 0.876

**Q.** With UAGUUGCCUAAUUACACUG against MYO3A as the sequence, how does the seed-corrected z-score read?
**A.** -2.22

**Q.** With UUUAAUGUAACUCCCACUU against DLGAP2 as the sequence, how does the seed-corrected z-score read?
**A.** 0.4

**Q.** Which seed-corrected z-score does the source give for UGGGUGAUAAGAAAAACAG against CD40LG here?
**A.** -0.837

**Q.** Which seed-corrected z-score does the source give for UGUCUGAUUCAUUAUGAGC against CCDC74A here?
**A.** -0.71

**Q.** For UUUCAUCUGAAGACAGGAC against DDIT3, which seed-corrected z-score is on record?
**A.** -1.09

**Q.** With UCAGGGUCCAUUGUCACCA against IGSF23 as the sequence, how does the seed-corrected z-score read?
**A.** -0.567

**Q.** With UGGGUAUACAGUCAUCAUC against SLC38A9 as the sequence, how does the seed-corrected z-score read?
**A.** -2.9

**Q.** With UCUCCUGUAACAGACUCUG against ERICH1 as the sequence, how does the seed-corrected z-score read?
**A.** 0.83

**Q.** For UGCUUUGCAAUGAUCUCUC against HNRNPM, which seed-corrected z-score is on record?
**A.** -2.32

**Q.** Which seed-corrected z-score does the source give for UAAGGGACAUCUAAGGAAC against MAML1 here?
**A.** -1.38

**Q.** With UGUAAAUUUGCACCGAUGG against RPTOR as the sequence, how does the seed-corrected z-score read?
**A.** -12.1

**Q.** Which seed-corrected z-score does the source give for UUUCGUUUGAGAAAUGCGC against MED23 here?
**A.** 0.711

**Q.** Which seed-corrected z-score does the source give for AACUGAAAUAGAAGUAUCC against TMED6 here?
**A.** -0.476

**Q.** Which seed-corrected z-score does the source give for UCUGUUCGAAAGUCAAAGC against SRBD1 here?
**A.** -0.955

**Q.** For UUCUGUCCAAUUGUCGCUG against JTB, which seed-corrected z-score is on record?
**A.** -0.0311

**Q.** Which seed-corrected z-score does the source give for AUAGUUUAUAAGUCCUAUC against CGRRF1 here?
**A.** 0.53
